This is an account of results in PubChem BioAssay.

Assay [1] can be described thus: inhibitors of TNFa-induced NFkB p65 translocation, primary screen, imaging, HUVEC, MLSMR starter and 10KST1 sets (AID 438;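 active = inhibition above 20% together with a positive visual image hit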;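 also: compound added about 3h40 before a 20 min TNFalpha stimulation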;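 as to inhibition: signal is the nuclear over cytoplasmic p65 intensity ratio per well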). Particulars: HUVEC TNFa-induced p65 nuclear translocation; cell count: measured here: nuclei count (cytotoxicity indicator), at 2.08 µM; inhibition: at 2 µM, stronger effect = higher value, 0% TNFa-plus-vehicle, 100% no-TNFa wells.
Assay [2] can be described thus: inhibitors of mutant huntingtin aggregation, primary screen, imaging, exon1htt(103Q)mCFP cells, high-content imaging (AID 483;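 active = visual image review flags a hit and inhibition of aggregation exceeds 20%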;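 also: compound exposure lasted 3 days before fixation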;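 as to nuclei count: percent of the per-plate median nuclei count of sample wells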). Particulars: exon1htt(103Q)mCFP cell line, aggregate imaging, at 2 µM; inhibition of aggregation: stronger effect = higher value; nuclei count: measured here: cell count, toxicity.
Assay [3] in a line: inhibitors of E-selectin induction by TNFa, primary screen, imaging, HUVEC, immunofluorescence, MLSMR starter and 10KST1 sets (AID 487;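 active = visually confirmed hit in the image check and inhibition above 20%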;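 as to inhibition: signal is fraction of cell area covered by stained E-selectin grains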;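 as to nuclei count: 100% = median nuclei count of all wells on the same plate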). The conditions noted are these: HUVEC TNFalpha-induced E-selectin immunofluorescence imaging, at 2 µM; inhibition: stronger effect = higher value; nuclei count: measured here: cell number, toxicity.
Assay [4] in a line: DUSP6 inhibitors restoring Erk phosphorylation by chemical complementation, primary imaging in DUSP6-transfected HeLa (AID 609;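 active = compounds giving at least 50% inhibition in the cell-based MKP-3 phosphatase rescue imaging test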;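 as to inhibition: phospho-Erk level distribution per well compared with pooled transfected vehicle control wells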). Particulars: HeLa MKP-3 transfected, phospho-Erk imaging KS statistic, at 10 µM, cells stimulated with TPA for 15 min.
The target of assay [5] is Dual specificity protein phosphatase 6 (Homo sapiens) (UniProt Q16828). Described as above. The conditions noted are these: HeLa MKP-3 transfected, phospho-Erk imaging KS statistic; at 10 µM; stronger effect = higher value; cells stimulated with TPA for 15 min.
Assay [6] deals with Voltage-gated potassium channel subunit beta-2 (Rattus norvegicus) (UniProt P62483). Kind of assay: KvBeta enzyme negative modulators, primary screen, biochemical, NADPH fluorescence (AID 622;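 active = fluorescence slope higher than the sample average by over 3 SD, cut at about -0.22 in these data, passing the limit was not always enough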;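 also: slope of raw intensity against log time taken from 70 to 1610 s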). The conditions noted are these: recombinant KvBeta, 4-cyanobenzaldehyde reduction, at 10 µM, stronger effect = higher value.
Assay [7] shares this target. Kind of assay: KvBeta positive modulators, primary screen, biochemical, NADPH fluorescence (AID 623;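 active = NADPH fluorescence slope more negative than the mean of all samples by about 3 SD, 99.7% confidence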;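 also: fluorescence intensity change per second fitted from 20 to 320 s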). The conditions noted are these: Recombinant KvBeta, NADPH fluorescence decrease slope, 10 min; at 10 µM; stronger effect = lower value.
The target in assay [8] is Alpha-2C adrenergic receptor (Homo sapiens) (UniProt P18825). Kind of assay: modulators of alpha2C/GIRK thallium flux, primary screen, cell-based, HEK293 alpha2C/GIRK1/2 (AID 624;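 active = fluorescence slope after compound addition differing from the mean of all screened samples at 99.7% confidence, in either direction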;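 also: slope of fluorescence ratio to pre-addition baseline per second over 15 to 24 s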). The conditions noted are these: thallium flux BTC fluorescence, at 10 µM, actives lie on both sides.
Assay [9] can be described thus: inhibitors of larval lipid processing in zebrafish, primary screen, whole organism, PED6 fluorescence, gall bladder and intestine (AID 686;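 active = a full or partial loss of lipid-probe fluorescence in the fish gall bladder, intestine or both, judged by eye; inactive = no fluorescence loss, or compound toxic to the fish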;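 also: larvae 5 to 7 days old with five fish per well; signal comes from phospholipase A2 cleavage of quenched PED6 carried via bile; overnight exposure to compound and PED6 before scoring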). Particulars: Zebrafish larvae PED6 lipid processing, fluorescence scoring; screened at 20 µM (by protocol).
Assay [10] in a line: inhibitors of Chlamydomonas gravitaxis, primary screen, whole organism, Chlamydomonas reinhardtii, WT vs cilia-less mutant, absorbance, 96-well (AID 463189).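 Also: 0% = wild type cc124 cells in DMSO and 100% = ciliumless bld1 mutant cells.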 The conditions noted are these: OD600 absorbance, 2 days, at 10 µM, stronger effect = higher value.
A short description of assay [11]: inhibitors of Sendai virus-induced IRF3 signaling, primary screen, TLR/RLR signaling modifier project, cell-based, Sendai virus stimulus, luciferase, 10K MLSCN set (AID 602276;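 active = inhibition at or above 50% at 10 µM; inactive = inhibition below 50%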;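 also: firefly luciferase from ISG56 promoter only with Renilla not read in this screen; 0% = Sendai virus plus DMSO and 100% = medium plus DMSO without virus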). Particulars: HEK293 RL24 IRF3 luciferase reporter, at 10 µM, stronger effect = higher value. Background: Reporter assays use an easily measured gene product as a stand-in for the process of interest.

Assay [12] in a line: inhibitors of poly I:C-induced TLR3 signaling, primary screen, cell-based, poly I:C stimulus, luciferase, 10K MLSCN set (AID 602277;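 active = inhibition of the reporter signal at or above 50%; inactive = inhibition below 50%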). Particulars: HEK293-TLR3 RL24 IRF3 luciferase reporter, at 10 µM, stronger effect = higher value.
[13] abbreviates: measured here: cell density z-score.
[14] abbreviates: measured here: nuclear c-Myc green intensity z-score.
Where [15] appears, read: measured here: nuclear pErk red intensity z-score, stronger effect = higher value.

Values joined by “and” are separate entries in the source; they are usually repeats but may differ in a detail not shown here. Equal values may be shown once. Active and inactive are the calls of the source.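 The calls were made as follows, unless noted: active = inhibition at or above 50% relative to wild type and mutant plate controls; inactive = inhibition below 50%.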

Sequence of Alpha-2C adrenergic receptor (Homo sapiens) (P18825 whole entry, looked up): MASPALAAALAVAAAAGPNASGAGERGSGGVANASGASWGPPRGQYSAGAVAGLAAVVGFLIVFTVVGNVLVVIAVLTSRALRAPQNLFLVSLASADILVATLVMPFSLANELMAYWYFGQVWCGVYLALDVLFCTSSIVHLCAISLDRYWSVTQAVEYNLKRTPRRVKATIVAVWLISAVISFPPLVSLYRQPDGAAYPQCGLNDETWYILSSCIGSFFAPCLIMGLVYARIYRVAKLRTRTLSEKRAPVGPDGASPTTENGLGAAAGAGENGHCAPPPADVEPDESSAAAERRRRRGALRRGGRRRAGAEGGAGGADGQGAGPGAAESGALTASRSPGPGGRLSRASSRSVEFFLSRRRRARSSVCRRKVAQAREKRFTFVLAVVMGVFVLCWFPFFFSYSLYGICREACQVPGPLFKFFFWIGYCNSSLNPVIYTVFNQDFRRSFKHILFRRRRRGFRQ
Sequence of Dual specificity protein phosphatase 6 (Homo sapiens) (Q16828 whole entry, looked up): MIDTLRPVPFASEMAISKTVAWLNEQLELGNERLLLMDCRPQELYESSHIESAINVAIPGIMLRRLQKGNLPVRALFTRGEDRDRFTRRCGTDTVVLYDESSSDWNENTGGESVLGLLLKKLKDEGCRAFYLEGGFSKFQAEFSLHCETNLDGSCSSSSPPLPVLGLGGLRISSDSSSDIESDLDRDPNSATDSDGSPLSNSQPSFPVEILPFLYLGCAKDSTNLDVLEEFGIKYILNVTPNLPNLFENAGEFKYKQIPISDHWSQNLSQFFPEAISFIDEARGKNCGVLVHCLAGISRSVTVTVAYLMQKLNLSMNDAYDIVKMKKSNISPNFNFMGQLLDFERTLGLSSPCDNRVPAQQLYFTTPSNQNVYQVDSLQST
Sequence of Voltage-gated potassium channel subunit beta-2 (Rattus norvegicus) (P62483 whole entry, looked up): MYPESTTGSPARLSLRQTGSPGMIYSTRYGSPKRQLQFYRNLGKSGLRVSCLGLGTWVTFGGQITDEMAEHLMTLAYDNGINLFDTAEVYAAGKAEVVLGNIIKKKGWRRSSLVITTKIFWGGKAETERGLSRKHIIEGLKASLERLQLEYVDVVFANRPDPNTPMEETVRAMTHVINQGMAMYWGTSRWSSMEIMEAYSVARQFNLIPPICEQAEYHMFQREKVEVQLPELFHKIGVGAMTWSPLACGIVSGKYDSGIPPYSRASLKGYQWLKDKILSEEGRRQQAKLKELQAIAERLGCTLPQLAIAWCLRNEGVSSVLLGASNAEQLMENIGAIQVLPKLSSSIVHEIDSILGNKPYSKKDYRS

The inhibition is the drop in the measured response relative to a control, in per cent. In the case of `CCOc1nc(-c2ccncc2)nc2ccccc12`, the cell count in assay [1] was found to be 416. Besides, the inhibition in [1] is 5.6% (inactive); in assay [3], -66.1% (inactive); in assay [5] it was 4.25% (inactive); in assay [10], 39.6% (inactive); in assay [11], 13.1% (inactive); in assay [12], 16.5% (inactive). Further, the inhibition of aggregation in assay [2] is -55% (inactive). The nuclei count in assay [2] was found to be 13.3%; in assay [3], 116%. Moreover, the z-score in assay [4] (setting [13]) is -2.21; in [4] (setting [14]), -0.624; in assay [4] (setting [15]) it was 0.47. In addition, the fluorescence slope in [6] is -0.322 (inactive). The NADPH fluorescence slope in [7] was 3e-05 (inactive). The slope in assay [8] was 0.00435 (inactive). Further, the call in assay [9] was inactive.

Take `Cc1nc(-c2coc3cc(OCC(=O)O)ccc3c2=O)cs1`: the cell count in [1] was 642. The inhibition in [1] was -9% (inactive); in assay [3], -136% (inactive); in assay [5], 11.9% (inactive); in assay [10] it was 29.5% (inactive); in assay [11], 20.3% (inactive); in [12], 15.4% (inactive). For the same compound, the inhibition of aggregation in assay [2] is 16.4% (inactive). Moreover, the nuclei count in assay [2] was found to be 100%; in assay [3], 114%. In addition, the z-score in assay [4] (setting [13]) was -0.205; in [4] (setting [14]) it was 0.979; in assay [4] (setting [15]) it was 0.055. In addition, in [6], the fluorescence slope was -0.552 (inactive). Further, the NADPH fluorescence slope in assay [7] was -4.6e-05 (inactive). The slope in [8] was 0.00509 (inactive). Moreover, the call in [9] was inactive.

As to `CC1CCc2cc(F)cc3c(O)c(C(=O)NCC4CCCO4)c(=O)n1c23` (stereo not given), the cell count in assay [1] turned out to be 553. Moreover, the inhibition was 2.6% (inactive) in assay [1]; -28.6% (inactive) in assay [3]; -8.76% (inactive) in assay [5]; 11.8% (inactive) in [10]; 4.8% (inactive) in assay [11]; 8.44% (inactive) in [12]. In addition, the inhibition of aggregation in [2] was 1.2% (inactive). For the same compound, the nuclei count in [2] is 83.8%; in [3] it was 134%. Moreover, the z-score in assay [4] (setting [13]) is -0.0424; in [4] (setting [14]) it was -0.796; in assay [4] (setting [15]), -0.351. In addition, in assay [6], the fluorescence slope was -0.395 (inactive). Moreover, in assay [7], the NADPH fluorescence slope is 1.7e-06 (inactive). The slope in [8] is 0.0054 (inactive). In addition, the compound was classed as inactive in [9].

For the compound `CCCCOc1cc(C(=O)NCCN(CC)CC)c2ccccc2n1`, the cell count in [1] was 511 and 578. The inhibition in assay [1] was -5.3% (inactive) and -4.6% (inactive); in [3] it was 13% (inactive) and -47.1% (inactive); in [5] it was 11.3% (inactive) and -6.41% (inactive); in assay [10], 1.51% (inactive) and 12.2% (inactive); in assay [11], 4.17% (inactive) and 5.36% (inactive); in assay [12], 54.6% (active) and 61.4% (active). Besides, the inhibition of aggregation in assay [2] is 9.3% (inactive) and -1.1% (inactive). The nuclei count in [2] was 92.4% and 92.8%; in assay [3] it was 125% and 129%. Further, the z-score in assay [4] (setting [13]) is -0.0512 and 0.242; in assay [4] (setting [14]), 1.21 and -0.093; in [4] (setting [15]), 0.116 and 1.52. Also, in assay [6], the fluorescence slope was -0.452 (inactive) and -0.465 (inactive). Besides, the NADPH fluorescence slope in [7] is -7.4e-05 (inactive) and -5.9e-05 (inactive). The slope in assay [8] was 0.00498 (inactive) and 0.00574 (inactive). Moreover, the call in assay [9] was inactive.

On to `CCC1(c2ccccc2)C(=O)NCNC1=O`, for which, in assay [1], the cell count was 647. Also, the inhibition in [1] is 3.5% (inactive); in [3], -70% (inactive); in assay [5] it was 5.79% (inactive); in assay [10], -4.31% (inactive) and 28.8% (inactive); in assay [11] it was 17% (inactive); in assay [12] it was 30.6% (inactive). Also, the inhibition of aggregation in [2] is -10.2% (inactive). Besides, the nuclei count is 103% in assay [2] and 129% in assay [3]. The z-score in [4] (setting [13]) was -0.87; in [4] (setting [14]), 2.71; in assay [4] (setting [15]), -0.522. Moreover, the fluorescence slope in assay [6] was -0.469 (inactive). Moreover, in assay [7], the NADPH fluorescence slope is -8.7e-06 (inactive). Further, the slope in assay [8] is 0.00482 (inactive). Besides, in assay [9], the call was inactive.
